PubChem BioAssay AID1259349 (Broad Institute, 2017)
Several values for one entry are separate records, joined by “and”; a condition that tells them apart may be missing. Identical values can stand only once. Among all 17,000 compounds or so, about 1,100 (6.5%) were called active.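 Rule for the calls: active = z-score of -3 or lower, meaning strong loss of probe binding signal; inactive = the rest.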 Only a selection was taken, and actives are over-represented in it overall. A structure can be active in one record and inactive in another.

Target: Insulin-degrading enzyme (Homo sapiens) (UniProt P14735)
Experiment: exo-site inhibitors of human IDE, primary screen, biochemical, fluorescence anisotropy, probe displacement (AID 1259349);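 note: His-tagged human IDE residues 42-1019 made in E. coli with 30 nM FL-6b probe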
Settings: purified IDE, FL-6b probe fluorescence polarization; at 20 µM; stronger effect = lower value

Sequence of Insulin-degrading enzyme (Homo sapiens) (P14735 42-1019 limits assumed): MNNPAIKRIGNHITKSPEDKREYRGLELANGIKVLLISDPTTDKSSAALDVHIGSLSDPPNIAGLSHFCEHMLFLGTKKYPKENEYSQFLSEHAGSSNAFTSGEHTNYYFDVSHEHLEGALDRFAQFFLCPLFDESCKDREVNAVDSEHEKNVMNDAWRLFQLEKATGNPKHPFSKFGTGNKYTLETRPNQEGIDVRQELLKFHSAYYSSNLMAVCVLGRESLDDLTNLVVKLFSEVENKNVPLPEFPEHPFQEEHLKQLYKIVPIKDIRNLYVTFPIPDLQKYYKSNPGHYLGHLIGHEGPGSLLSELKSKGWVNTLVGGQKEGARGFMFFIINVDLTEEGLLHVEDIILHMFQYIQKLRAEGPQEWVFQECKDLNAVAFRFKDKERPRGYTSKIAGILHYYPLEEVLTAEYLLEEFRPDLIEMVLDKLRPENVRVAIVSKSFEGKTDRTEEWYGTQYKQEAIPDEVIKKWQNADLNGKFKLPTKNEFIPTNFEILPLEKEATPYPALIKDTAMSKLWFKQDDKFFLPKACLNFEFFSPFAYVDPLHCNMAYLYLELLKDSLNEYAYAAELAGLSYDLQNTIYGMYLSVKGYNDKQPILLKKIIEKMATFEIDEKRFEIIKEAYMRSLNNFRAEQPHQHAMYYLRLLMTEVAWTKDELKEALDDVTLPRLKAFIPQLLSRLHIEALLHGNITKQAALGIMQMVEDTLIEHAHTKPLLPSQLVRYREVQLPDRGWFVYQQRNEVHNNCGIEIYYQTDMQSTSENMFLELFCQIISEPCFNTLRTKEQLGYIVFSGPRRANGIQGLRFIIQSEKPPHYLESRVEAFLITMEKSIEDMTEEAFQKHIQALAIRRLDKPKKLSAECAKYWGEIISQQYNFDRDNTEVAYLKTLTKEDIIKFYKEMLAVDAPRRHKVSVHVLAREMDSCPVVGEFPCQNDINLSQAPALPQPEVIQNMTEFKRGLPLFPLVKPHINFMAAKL

Q: With `CCCC#Cc1ccc([C@H]2[C@@H](CO)N3CCCCN(S(=O)(=O)CC)C[C@H]23)cc1` as the molecule, how does the z-score read?
A: 3.29 (inactive)

Q: How did the z-score turn out when `CCC(=O)N1[C@@H](CO)[C@H](c2ccc(-c3cccc(F)c3)cc2)[C@@H]1CNC(C)=O` was run?
A: 2.2 (inactive)

Q: With `CNC[C@H]1OCCCC[C@@H](C)Oc2ccc(NS(=O)(=O)c3ccc(F)cc3)cc2C(=O)N([C@H](C)CO)C[C@H]1C` as the molecule, how does the z-score read?
A: 0.482 (inactive)

Q: How did the z-score turn out when `C[C@@H]1CN([C@H](C)CO)C(=O)c2cc(NC(=O)Cc3ccccc3)ccc2O[C@@H](C)CCCCO[C@@H]1CN(C)Cc1ccncc1` was run?
A: -1.57 (inactive)

Q: How did the z-score turn out when `O=C(c1cccc(F)c1)N1CCCCN2[C@@H](CO)[C@H](c3ccc(-c4cncnc4)cc3)[C@@H]2C1` was run?
A: 1.94 (inactive)

Q: With `O=C(CN1CCOCC1)N1C[C@@H]2N[C@H](C1)C2c1ccc(-c2ccncc2)cc1` (some centres not stated) as the molecule, how does the z-score read?
A: 0.193 (inactive)

Q: For `CCCNC(=O)N1[C@@H]2Cn3c(ccc(-c4ccc(OC)cc4)c3=O)[C@H]1[C@@H](C(=O)NC1CCC1)[C@@H]2CO`, which z-score is on record?
A: -0.305 (inactive)

Q: With `O=C(CN1CCOCC1)N1CC(=O)N2[C@H](C1)[C@H](c1ccc(/C=C/c3ccccc3)cc1)[C@@H]2CO` as the molecule, how does the z-score read?
A: -5.55 (active)

Q: How did the z-score turn out when `CCS(=O)(=O)N1[C@H](C#N)[C@H](c2ccc(-c3cccc(F)c3)cc2)[C@@H]1CO` was run?
A: 0.519 (inactive)

Q: `CC(=O)N(C)C[C@@H]1[C@@H](c2ccc(-c3ccccc3F)cc2)[C@@H](CO)N1C(C)=O` was tested. Which z-score did it give?
A: 2.54 (inactive)

Q: `CS(=O)(=O)Nc1ccc2c(c1)[C@@H]1C[C@H](CC(=O)NCc3cc(F)ccc3F)O[C@@H](CO)[C@@H]1O2` was tested. Which z-score did it give?
A: -0.994 (inactive)

Q: How did the z-score turn out when `COCC(=O)N1[C@H](CO)[C@@H](c2ccc(C#Cc3ccccc3F)cc2)[C@@H]1C#N` was run?
A: -3.16 (active)

Q: With `COc1ccccc1C#Cc1ccc([C@@H]2[C@H](CO)N3CCCCN(CCC(F)(F)F)C[C@@H]23)cc1` as the molecule, how does the z-score read?
A: -8.07 (active)

Q: With `C[C@@H]1CCCCO[C@H](CN(C)S(=O)(=O)c2cn(C)cn2)[C@H](C)CN([C@H](C)CO)C(=O)c2cc(N(C)C)ccc2O1` as the molecule, how does the z-score read?
A: -0.253 (inactive)

Q: For `O=C(c1ccccc1)N1CC(=O)N2[C@@H](CO)[C@H](c3ccc(C#CCC4CCCC4)cc3)[C@@H]2C1`, which z-score is on record?
A: 0.717 (inactive)

Q: How did the z-score turn out when `Cc1ccccc1-c1ccc([C@H]2[C@H](CO)N3C(=O)CN(C(=O)c4cccnc4)C[C@@H]23)cc1` was run?
A: -12.4 (active)

Q: `COc1cccc(S(=O)(=O)Nc2ccc3c(c2)[C@@H]2C[C@H](CC(=O)NC4CCCCC4)O[C@H](CO)[C@@H]2O3)c1` was tested. Which z-score did it give?
A: 0.0301 (inactive)

Q: For `O=C(Nc1ccc(C(F)(F)F)cc1)N1[C@@H]2CNC[C@H]1C2c1ccc(-c2ccncc2)cc1` (some centres not stated), which z-score is on record?
A: 3.1 (inactive) and 5.44 (inactive)

Q: With `CNC[C@@H]1OCCCC[C@H](C)Oc2ccc(NC(=O)Nc3ccc(OC)cc3)cc2C(=O)N([C@H](C)CO)C[C@@H]1C` as the molecule, how does the z-score read?
A: 1.03 (inactive)

Q: Which z-score does the source give for `CCCNC(=O)N1CC2(CN(C(=O)c3cnccn3)C2)c2c([nH]c3cc(OC)ccc23)[C@@H]1CO` here?
A: -1.28 (inactive)

Q: Which z-score does the source give for `O=C(CN1CCOCC1)N1CCCCN2[C@@H](CO)[C@H](c3ccc(/C=C/c4ccccc4)cc3)[C@@H]2C1` here?
A: -4.3 (active)

Q: With `Cc1ccc(-c2ccc([C@H]3[C@H]4CN(S(=O)(=O)c5cccc(F)c5)CC(=O)N4[C@H]3CO)cc2)cc1` as the molecule, how does the z-score read?
A: 1.96 (inactive)

Q: `O=S(=O)(c1ccccc1F)N1[C@@H]2CNC[C@H]1C2c1ccc(-c2cncnc2)cc1` (some centres not stated) was tested. Which z-score did it give?
A: 2.04 (inactive)

Q: `COc1ccc(NC(=O)N2CC(=O)N3[C@H](CO)[C@@H](c4ccc(C#CCC5CCCC5)cc4)[C@H]3C2)cc1` was tested. Which z-score did it give?
A: 2.81 (inactive)

Q: `COc1ccc2c3c(n(C)c2c1)[C@@H](CO)N(CC1CC1)CC31CCN(C(=O)c2cccc(F)c2)CC1` was tested. Which z-score did it give?
A: 0.882 (inactive)

Q: For `COc1cccc(S(=O)(=O)N2CCCCN3[C@H](C2)[C@@H](c2ccc(C4=CCCCC4)cc2)[C@@H]3CO)c1`, which z-score is on record?
A: 2.68 (inactive)

Q: Which z-score does the source give for `COCC#Cc1ccc([C@@H]2[C@@H](CO)N3CCCCN(C(=O)COC)C[C@@H]23)cc1` here?
A: 1.49 (inactive)

Q: For `CC(=O)N1CC2(C1)[C@H](c1ccccc1)[C@@H](CO)N2C(=O)Cc1ccccc1`, which z-score is on record?
A: -0.887 (inactive)

Q: `CN(C)C(=O)c1ccc(-c2ccc([C@H]3[C@H](CO)N4CCCCN(S(C)(=O)=O)C[C@@H]34)cc2)cc1` was tested. Which z-score did it give?
A: 4.37 (inactive)

Q: How did the z-score turn out when `COCC(=O)N1CCCCN2[C@H](CO)[C@H](c3ccc(-c4ccc(OC)cc4)cc3)[C@H]2C1` was run?
A: -1.33 (inactive)

Q: How did the z-score turn out when `CCS(=O)(=O)NCC[C@H]1CC[C@@H](NC(=O)Nc2cc(Cl)cc(Cl)c2)[C@@H](CO)O1` was run?
A: 2.83 (inactive)

Q: How did the z-score turn out when `O=C1CNC[C@H]2[C@@H](c3ccc(C4=CCCC4)cc3)[C@@H](CO)N12` was run?
A: 1.84 (inactive)

Q: `COc1cccc(C#Cc2ccc([C@@H]3[C@H]4CN(C(=O)Cc5ccccc5)CC(=O)N4[C@H]3CO)cc2)c1` was tested. Which z-score did it give?
A: -0.17 (inactive)

Q: `O=C(Cc1cccnc1)N1CC(=O)N2[C@H](CO)[C@@H](c3ccc(/C=C/c4ccccc4)cc3)[C@H]2C1` was tested. Which z-score did it give?
A: -1.1 (inactive)

Q: Which z-score does the source give for `COc1ccccc1C#Cc1ccc([C@H]2[C@@H](C#N)N(C(=O)C3CCCCC3)[C@@H]2CO)cc1` here?
A: -7.41 (active)

Q: For `COc1cccc(-c2ccc([C@@H]3[C@H]4CN(C(=O)c5cccnc5)CC(=O)N4[C@H]3CO)cc2)c1`, which z-score is on record?
A: -6.37 (active)

Q: Which z-score does the source give for `N#Cc1cccc(-c2ccc(C3[C@H]4CNC[C@@H]3N4Cc3cncnc3)cc2)c1` (some centres not stated) here?
A: 1.3 (inactive)

Q: For `O=S(=O)(c1ccccc1)N1CCCCN2[C@H](C1)[C@H](c1ccc(-c3ccccc3)cc1)[C@@H]2CO`, which z-score is on record?
A: 2.36 (inactive)

Q: With `CCC(=O)N1CC[C@H]2[C@@H]1c1cc(-c3ccc(C#N)cc3)ccc1N(C)[C@H]2CO` as the molecule, how does the z-score read?
A: -0.903 (inactive)

Q: `CN(C)C(=O)c1cccc(-c2ccc(C3[C@H]4CNC[C@@H]3N4C(=O)Nc3ccccc3F)cc2)c1` (some centres not stated) was tested. Which z-score did it give?
A: 1.08 (inactive) and 3.82 (inactive)

Q: For `CN(C)C(=O)c1ccc(-c2ccc(C3[C@@H]4CN(C(=O)Nc5ccccc5)C[C@H]3N4)cc2)cc1` (some centres not stated), which z-score is on record?
A: 0.753 (inactive)

Q: For `O=C(c1ccccc1F)N1CC(=O)N2[C@H](CO)[C@@H](c3ccc(-c4cccnc4)cc3)[C@H]2C1`, which z-score is on record?
A: -0.211 (inactive)

Q: Which z-score does the source give for `O=C(Nc1cccc(F)c1)N1CC(=O)N2[C@H](C1)[C@H](c1ccc(-c3ccccc3F)cc1)[C@@H]2CO` here?
A: 0.741 (inactive)

Q: For `COc1ccc2c3c([nH]c2c1)[C@@H](CO)N(Cc1cc(F)ccc1F)CC31CN(C(=O)C2CCC2)C1`, which z-score is on record?
A: -1.31 (inactive)

Q: With `COc1cccc(-c2ccc(C3[C@H]4CNC[C@@H]3N4C(=O)Nc3ccc(F)cc3)cc2)c1` (some centres not stated) as the molecule, how does the z-score read?
A: -0.759 (inactive) and -1.81 (inactive)

Q: `CCCNC(=O)N1[C@@H]2CNC[C@H]1C2c1ccc(-c2cccc(C)c2)cc1` (some centres not stated) was tested. Which z-score did it give?
A: 0.449 (inactive) and -6.06 (active)

Q: `Cc1ccccc1S(=O)(=O)N1C[C@H](O)COC[C@H]2O[C@H](CC(=O)N3CCCCC3)CC[C@@H]21` was tested. Which z-score did it give?
A: -0.576 (inactive)

Q: Which z-score does the source give for `O=C1CN(S(=O)(=O)Cc2ccccc2)C[C@@H]2[C@@H](c3ccc(C#Cc4ccccc4)cc3)[C@@H](CO)N12` here?
A: -0.431 (inactive)

Q: Which z-score does the source give for `N#C[C@@H]1[C@@H](c2ccc(C3=CCCCC3)cc2)[C@@H](CO)N1C(=O)c1cccc(F)c1` here?
A: 2.45 (inactive)

Q: How did the z-score turn out when `O=C(C1CCCCC1)N1CC(=O)N2[C@H](CO)[C@H](c3ccc(-c4ccccc4F)cc3)[C@H]2C1` was run?
A: -2.1 (inactive)

Q: With `CN(C)CC(=O)N1[C@H](C#N)[C@H](c2ccccc2-c2cccc(C(=O)N(C)C)c2)[C@@H]1CO` as the molecule, how does the z-score read?
A: 4.1 (inactive)

Q: For `OC[C@H]1[C@@H](c2ccc(C#Cc3ccccc3F)cc2)[C@H]2CN(CC3CCOCC3)CCCCN21`, which z-score is on record?
A: 0.86 (inactive)

Q: Which z-score does the source give for `O=C(Cc1ccccn1)N1CC(=O)N2[C@H](C1)[C@@H](c1ccc(-c3ccccc3)cc1)[C@@H]2CO` here?
A: -6.31 (active)

Q: `O=C(C1CCCCC1)N1CC(=O)N2[C@H](CO)[C@@H](c3ccc(C#Cc4cccc(F)c4)cc3)[C@@H]2C1` was tested. Which z-score did it give?
A: 1.96 (inactive)

Q: How did the z-score turn out when `O=C(c1ccncc1)N1CC(=O)N2[C@H](CO)[C@@H](c3ccc(-c4cccnc4)cc3)[C@H]2C1` was run?
A: 2.02 (inactive)

Q: How did the z-score turn out when `OC[C@H]1[C@H](c2ccc(-c3ccccc3F)cc2)[C@H]2CN(Cc3cncnc3)CCCCN21` was run?
A: -3.23 (active)

Q: Which z-score does the source give for `CC(=O)NC[C@H]1[C@@H](c2ccc(C#CC(C)C)cc2)[C@@H](CO)N1Cc1ccccn1` here?
A: -1.78 (inactive)

Q: Which z-score does the source give for `Cc1noc(C)c1S(=O)(=O)Nc1ccc2c(c1)C(=O)N([C@@H](C)CO)C[C@@H](C)[C@H](CN(C)C(=O)Nc1cccc3ccccc13)OCCCC[C@H](C)O2` here?
A: 0.278 (inactive)

Q: For `CCCNC(=O)N1[C@H](CNC(=O)c2cccc(F)c2)[C@H](c2ccccc2)[C@@H]1CO`, which z-score is on record?
A: 1.46 (inactive)

Q: Which z-score does the source give for `CCCNC(=O)N1[C@H](C#N)[C@@H](c2ccc(C3=CCCC3)cc2)[C@H]1CO` here?
A: 0.0932 (inactive)

Q: `O=C(C1CCC1)N1CC(=O)N2[C@H](CO)[C@H](c3ccc(C#CCc4ccccc4)cc3)[C@@H]2C1` was tested. Which z-score did it give?
A: -2.52 (inactive)

Q: Which z-score does the source give for `CCCNC(=O)N1[C@H](C#N)[C@@H](c2ccccc2)[C@H]1CO` here?
A: 3.95 (inactive)

Q: For `C[C@H](NC(=O)C[C@H]1CC[C@H]2[C@@H](COC[C@H](O)CN2C(=O)Nc2cccc(Cl)c2)O1)c1ccccc1`, which z-score is on record?
A: 1.23 (inactive)

Q: `O=C(C1CCC1)N1CC(=O)N2[C@@H](CO)[C@@H](c3ccc(C#Cc4cccc(F)c4)cc3)[C@@H]2C1` was tested. Which z-score did it give?
A: -4.35 (active)

Q: With `COc1ccc2c3c(n(C)c2c1)[C@@H](CO)N(Cc1ccccc1F)CC31CCN(C(=O)C2CCOCC2)CC1` as the molecule, how does the z-score read?
A: -2.72 (inactive)

Q: For `C[C@@H]1CN([C@H](C)CO)C(=O)c2cc(NC(=O)NC3CCCCC3)ccc2O[C@@H]1CN(C)S(C)(=O)=O`, which z-score is on record?
A: 0.86 (inactive)

Q: `O=C1NCCCOCc2cn(nn2)CC[C@@H]1Cc1ccc(-c2ccccc2)cc1` was tested. Which z-score did it give?
A: -0.0302 (inactive)
